Records with an inconclusive call do not appear. Unmarked numbers belong to inactive results. Calls of active or inactive are those of the source. Calls follow the shape of the dose curve; as a rule, active = well fitted inhibition curve with a large enough effect; inconclusive = small, poorly fitted or top-dose-only effect; inactive = no such curve, though single readings can be large or run the other way.

Sequence of RecQ-like DNA helicase BLM (Homo sapiens) (P54132 whole entry, looked up): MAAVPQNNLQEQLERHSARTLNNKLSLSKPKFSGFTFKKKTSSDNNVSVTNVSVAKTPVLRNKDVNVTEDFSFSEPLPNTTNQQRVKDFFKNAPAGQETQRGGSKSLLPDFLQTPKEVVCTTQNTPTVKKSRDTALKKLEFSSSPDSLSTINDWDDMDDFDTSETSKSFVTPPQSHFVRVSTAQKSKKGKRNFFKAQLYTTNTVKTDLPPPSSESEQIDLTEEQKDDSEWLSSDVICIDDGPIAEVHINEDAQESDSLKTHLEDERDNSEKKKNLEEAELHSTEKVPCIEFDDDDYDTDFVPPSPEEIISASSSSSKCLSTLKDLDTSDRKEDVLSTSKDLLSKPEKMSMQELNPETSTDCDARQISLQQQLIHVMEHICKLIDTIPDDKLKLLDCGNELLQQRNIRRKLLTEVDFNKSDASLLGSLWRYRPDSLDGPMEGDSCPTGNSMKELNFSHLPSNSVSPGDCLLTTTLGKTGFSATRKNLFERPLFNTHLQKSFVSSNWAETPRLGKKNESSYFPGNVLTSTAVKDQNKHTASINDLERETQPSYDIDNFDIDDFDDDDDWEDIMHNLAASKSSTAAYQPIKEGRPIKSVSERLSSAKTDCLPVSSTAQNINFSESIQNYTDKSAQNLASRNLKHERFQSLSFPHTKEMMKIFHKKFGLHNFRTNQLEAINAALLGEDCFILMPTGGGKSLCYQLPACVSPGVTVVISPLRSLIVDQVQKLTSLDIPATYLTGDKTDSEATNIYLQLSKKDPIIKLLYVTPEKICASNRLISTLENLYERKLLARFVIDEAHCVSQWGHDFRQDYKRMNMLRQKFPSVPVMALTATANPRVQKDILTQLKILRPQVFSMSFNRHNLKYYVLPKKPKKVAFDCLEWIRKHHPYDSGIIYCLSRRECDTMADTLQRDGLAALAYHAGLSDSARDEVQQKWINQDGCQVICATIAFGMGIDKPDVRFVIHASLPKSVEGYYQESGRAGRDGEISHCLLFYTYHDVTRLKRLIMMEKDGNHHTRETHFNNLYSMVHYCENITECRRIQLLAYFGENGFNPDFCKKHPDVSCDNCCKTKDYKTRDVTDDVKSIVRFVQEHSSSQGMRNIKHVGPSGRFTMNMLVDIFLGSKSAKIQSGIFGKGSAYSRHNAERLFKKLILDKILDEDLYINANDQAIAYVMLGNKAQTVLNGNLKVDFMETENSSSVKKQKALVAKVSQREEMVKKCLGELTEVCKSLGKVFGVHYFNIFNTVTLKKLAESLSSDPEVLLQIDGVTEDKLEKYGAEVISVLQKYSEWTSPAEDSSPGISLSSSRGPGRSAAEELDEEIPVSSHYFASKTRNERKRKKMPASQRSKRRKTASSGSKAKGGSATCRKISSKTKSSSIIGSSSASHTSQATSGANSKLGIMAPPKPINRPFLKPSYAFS

The assay concerns the target RecQ-like DNA helicase BLM (Homo sapiens) (UniProt P54132). The assay can be described thus: qHTS for Inhibitors of Bloom's syndrome helicase (BLM): Helicase DNA unwinding fluorescent orthogonal confirmatory assay for SAR. Particulars: fluorescence, orthogonal confirmation; series mostly up to 55.6 µM; activity change, negative = inhibition: at the top concentration. The gist of the method: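 Gel-based orthogonal unwinding test: native PAGE separated substrate from single-stranded product of a fluorescent DNA duplex processed by purified BLM (2mM ATP, 50mM NaCl, room temperature). Bands were quantified and normalised against no-enzyme and no-inhibitor wells.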
Regarding `O=C(Nc1ccc2sccc2c1)Nc1nnc(-c2ccncc2)s1`, the Potency was 10 µM (active).

Regarding `O=C(Nc1ccc2ccccc2c1)Nc1nnc(-c2ccccc2Cl)s1`, the “activity change, negative = inhibition” value is -10.2%.

In the case of `O=C(Nc1ccc2sccc2c1)Nc1nnc(-c2cccnc2)s1`, the Potency is 10 µM (active).

As for `Cc1cc(NC(=O)Nc2nnc(-c3ccncc3)s2)ccc1C#N`, the Potency was 3.16 µM (active).

For `O=C(Nc1ccc(N2CCOCC2)c(F)c1)Nc1nnc(-c2ccncc2)s1`, the “activity change, negative = inhibition” value was -0.865% [at 53.6 µM].

As to `Nc1cc(NC(=O)Nc2nnc(-c3ccncc3)s2)ccc1Cl`, the Potency is 11.2 µM (active).

As to `O=C(Nc1ccccc1)Nc1nnc(-c2ccncc2)s1`, the “activity change, negative = inhibition” value was 1.11%.

For the molecule `O=C(Nc1ccc(Cl)c(Cl)c1)Nc1ncc(-c2ccncc2)s1`, the “activity change, negative = inhibition” value was -22.2% [at 53.6 µM].

As to `O=C(Nc1nnc(-c2ccncc2)s1)Nc1ccc(Cl)cc1F`, the Potency was 28.2 µM (active).

Take `O=C(Cc1nnc(-c2ccncc2)s1)Nc1ccc(F)c(C(F)(F)F)c1`: the “activity change, negative = inhibition” value was -13.6% [at 53.6 µM].

For the molecule `O=C(Nc1cccc(C(=O)O)c1)Nc1nnc(-c2ccncc2)s1`, the “activity change, negative = inhibition” value is -8.63%.

Regarding `O=C(Nc1ccc(Br)cc1)Nc1nnc(-c2ccncc2)s1`, the Potency is 12.6 µM (active).

On to `O=c1c(Nc2ccc(Cl)c(Cl)c2)c(Nc2nnc(-c3ccncc3)s2)c1=O`, for which the Potency was 14.1 µM (active).

With `N/C(=N\c1nnc(-c2ccncc2)s1)Nc1ccc(Cl)c(Cl)c1`, the Potency is 14.1 µM (active).

With `Cc1cc(NC(=O)Nc2nnc(C3CCCCC3)s2)ccc1Cl`, the “activity change, negative = inhibition” value is 8.63%.

Consider `O=C(Nc1ccc2ccccc2c1)Nc1nnc(-c2ccc(F)cc2)s1`, for which the “activity change, negative = inhibition” value is -1.89%.

Take `O=C(Nc1ccc(N2CCOCC2)c(C(F)(F)F)c1)Nc1nnc(-c2ccncc2)s1`: the Potency is 28.2 µM (active).

In the case of `O=C(Nc1nnc(-c2ccncc2)s1)Nc1ccc(Cl)c2ccccc12`, the Potency was 14.1 µM (active).

Values taken from PubChem BioAssay AID720555 (National Center for Advancing Translational Sciences (NCATS), 2013).
